Compound activity: PubChem BioAssay, National Center for Advancing Translational Sciences (NCATS)
Most compounds without a hit are left out; they make up all but 0.63% or so of the library.
gsp antag – gsp mutant antagonism; AID 624288; hit rate 0.4% among 340,000; gsp-mutant cells, cAMP HTRF, 30 min; Potency, µM (titrated, usually from 76.9 µM), without a hit: at the highest dose activity change, negative = inhibition, most hits filed as inhibitors; calls by dose curve; cell line not stated here;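 also: intracellular cAMP measured with PDE inhibitor Ro 20-1724 present during compound exposure; potency is read from the fitted curve at half-maximal effect; % is scaled to controls: 0 for no effect and ±100 for the full control effect; nearly all actives have a fitted effect of over 65% in size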
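HTRF cAMP measurement after 30 min RT detection following 30 min, 37C compound treatment alongside […] (added as 300 uM solution) in G418-selected cells seeded at 2000/well and grown 16–24 h.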
S-ASM inh – human S-ASM enzyme inhibition; P17405; placental ASM, HMU-PC fluorogenic substrate, 60 min; Potency, µM (highest dose often 57.5 µM), for the others: at the highest dose activity change, negative = inhibition, most hits filed as inhibitors; hit rate 0.006% among 340,000; AID 504937; active = well fitted inhibition curve with a large enough effect; inconclusive = small, poorly fitted or top-dose-only effect; inactive = no such curve, though single readings can be large or run the other way; also: potency is read from the fitted curve at half-maximal effect
Target sequence (P17405 47-631 limits assumed): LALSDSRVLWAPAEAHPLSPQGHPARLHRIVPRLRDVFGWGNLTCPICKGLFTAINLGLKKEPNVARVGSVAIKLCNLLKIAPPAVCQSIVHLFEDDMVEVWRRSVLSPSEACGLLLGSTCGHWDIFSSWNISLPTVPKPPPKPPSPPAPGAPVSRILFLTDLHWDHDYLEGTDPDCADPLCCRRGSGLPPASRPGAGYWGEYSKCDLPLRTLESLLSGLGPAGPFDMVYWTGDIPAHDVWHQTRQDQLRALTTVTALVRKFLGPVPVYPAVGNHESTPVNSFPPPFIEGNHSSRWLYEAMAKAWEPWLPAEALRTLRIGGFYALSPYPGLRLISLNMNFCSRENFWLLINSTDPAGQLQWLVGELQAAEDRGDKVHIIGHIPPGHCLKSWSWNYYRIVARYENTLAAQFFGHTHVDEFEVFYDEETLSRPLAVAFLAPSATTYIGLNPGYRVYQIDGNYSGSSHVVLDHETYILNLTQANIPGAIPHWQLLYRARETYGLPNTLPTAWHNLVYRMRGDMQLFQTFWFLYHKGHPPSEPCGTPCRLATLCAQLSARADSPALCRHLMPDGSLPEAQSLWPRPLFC
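HMU-PC0 cleavage (9 uM final) by human placental ASM, 60 min at 37 °C following 10 min compound exposure at RT; stopped at pH 10, fluorescence Ex 386/Em 447 nm.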
TSHR antag – human thyrotropin receptor antagonism | P16473 | TSHR-expressing cells, TSH-stimulated cAMP HTRF, 2 h; stronger effect = lower value | activity change, negative = inhibition, % at 11.5 µM | hit rate 0.2% among 330,000 | AID 504810;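 active = activity change below a set negative limit, meaning inhibition stronger than a set level, cut at about -70% in these data; inconclusive = activity change between two set negative limits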; also: % is scaled to controls: 0 for no effect and ±100 for the full control effect
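Competitive HTRF cAMP read-out (cryptate anti-cAMP antibody, cAMP-d2; 30 min, room temperature) in freshly harvested TSHR cells. Compounds added before TSH at EC80 (4nM final), followed by 2 hours' incubation at 37 deg C.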
gsp agonist – activates gsp, the McCune-Albright syndrome mutation | hit rate 0.13% among 340,000 | AID 624287 | gsp mutant cells, cAMP HTRF, 30 min | Potency, µM (top dose mostly 76.9 µM), inactives show at the top dose activation (cAMP increase), usual class: activators; active = well fitted activation curve with a large enough effect; inconclusive = small, poorly fitted or top-dose-only effect, or another doubt; inactive = no such curve, though single readings can be large or run the other way; cell line not stated here;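 also: phosphodiesterase inhibitor Ro 20-1724 added with compounds to block cAMP breakdown; potency is read from the fitted curve at half-maximal effect; nearly all actives have a fitted effect of over 60% in size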
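Cells in DMEM/10% FBS with G418 were pretreated with compounds in DMSO plus […] (300 uM stock) for 30 min at 37C. cAMP was measured by HTRF (cAMP-d2 plus anti-cAMP antibody-K) after 30 min at room temperature.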
Starred values were filed as active, the others as inactive; [ ] = another dose, or the depositor's remark.

For CCc1c(C(=O)Nc2cc(C)cc(C)c2)[nH]c(C)c1C(C)=O the results were gsp antag 35µM*, S-ASM inh -9%, TSHR antag -11 and gsp agonist -7%.
CCN(CC)S(=O)(=O)c1ccc(C(=O)OCCNC(=O)c2cccnc2)cc1 was read as gsp antag 20%, S-ASM inh 4%, TSHR antag 15 and gsp agonist 32µM*.
Screening Cc1ccc(C)n1-c1ccc(-c2nnc3n2CCCCC3)s1 returned gsp antag 10%, S-ASM inh 1%, TSHR antag 11 and gsp agonist 32µM*.
For C=CC(=O)N1CCCC(Nc2nc(Nc3ccc(N(C)C(=O)CC)cc3C)nc3nc[nH]c23)C1 (stereo unspecified) the results were gsp antag 1%, S-ASM inh 6%, TSHR antag 1 and gsp agonist 28%.
`Cc1nc(-c2ccc(F)cc2)c(CC(=O)N(C)CC(=O)Nc2ccc(Cl)c(C(F)(F)F)c2)s1` gave gsp antag 32µM*, S-ASM inh inconclusive and gsp agonist 20%.
Screening COc1cccc(CNc2cc(CSc3ccc(Cl)cc3)nc(C)n2)c1 returned gsp antag -20%, S-ASM inh -3%, TSHR antag -2 and gsp agonist -1%.
Screening CCOC(=O)N1CCC2(CC1)NC(=O)c1ccccc1N2 returned gsp agonist -31%.
For CN1CCN(c2ccc(-c3cc(O)c4ncccc4c3)cc2)CC1 the results were TSHR antag 3.
For CN1C2CCC1CC(OC(=O)C(O)c1ccccc1)C2 (stereo unspecified) the results were TSHR antag -8.
For CC(Sc1nc2ccccc2c(=O)n1CCc1ccc(S(N)(=O)=O)cc1)C(=O)NC(N)=O (stereo unspecified) the results were gsp antag -4%, S-ASM inh -14%, TSHR antag -36 and gsp agonist -2%[15.4 µM].
`CCOC(=O)C(CC)Sc1ccc2nnc(-c3cccnc3)n2n1` (stereo unspecified) gave gsp antag 17%, S-ASM inh 2%, TSHR antag 6 and gsp agonist 46%[15.4 µM].
Screening Cc1nn(-c2ccccc2)c(/N=C/c2ccccc2O)c1-c1ccccc1 returned gsp antag 0%, S-ASM inh -6%, TSHR antag 21 and gsp agonist -24%.
For CSc1ccc(S(=O)(=O)Nc2ccc3c4c(cccc24)CC3)cc1 the results were gsp antag 28µM*, S-ASM inh -12%, TSHR antag 15 and gsp agonist -26%.
Screening O=C1Cc2ccccc2N1c1ccccc1 returned gsp antag -13%, S-ASM inh -2%, TSHR antag 4 and gsp agonist -31%.
`Cn1nnnc1SCC1=C(C(=O)O)N2C(=O)C(NC(=O)C3CC3c3ccccc3)C2SC1` (stereo unspecified) gave gsp antag -3%, S-ASM inh -2%, TSHR antag -105* and gsp agonist inconclusive.
CC(C)CCn1c(-c2nonc2N)nc2ccccc21 was read as gsp antag 28µM*, S-ASM inh -13%, TSHR antag 10 and gsp agonist -22%.
COc1ccc(Cl)cc1NC(=O)CN(C)C(=O)c1cc(C)oc1C was read as gsp antag 5%, S-ASM inh 1%, TSHR antag -10 and gsp agonist 12%.
`Cc1nc(SC2CCOC2=O)c2c(C)c(C)sc2n1` (stereo unspecified) gave gsp antag 1%, S-ASM inh -1%, TSHR antag 6 and gsp agonist 20µM*.
Screening O=C(CCCN1CCC(O)(c2cccc(C(F)(F)F)c2)CC1)c1ccc(F)cc1 returned gsp antag 0%, S-ASM inh 0% and TSHR antag -20.
Screening CCCCCCSc1ccc(-c2nc3ccc(Cl)cn3c2NCCCC)cc1OC returned gsp antag 9%, S-ASM inh 137% and TSHR antag -83*.
`CN1CCN(c2cc(N3CCN(C(=O)c4ccco4)CC3)c3c4c(onc24)-c2ccccc2C3=O)CC1` gave gsp antag -23%, S-ASM inh -14%, TSHR antag -19 and gsp agonist -34%.
Screening OC(COC1CCCCC1)CN1CCCCC1 (stereo unspecified) returned gsp antag -15%, S-ASM inh -2%, TSHR antag 41 and gsp agonist 4%.
O=C(/C=C/c1ccc(F)cc1)c1cc(Br)ccc1O was read as gsp antag -12%, S-ASM inh -1%, TSHR antag -13 and gsp agonist -1%[15.4 µM].
For Cc1ccc(OCCSc2nnc(-c3cccs3)n2C)cc1 the results were gsp antag -16%, S-ASM inh 0%, TSHR antag -2 and gsp agonist -18%.
Screening Cc1ccc(C(C)C)c(OC/C(O)=C(\C#N)c2nc3ccccc3[nH]2)c1 returned gsp antag -16%, S-ASM inh -6%, TSHR antag -11 and gsp agonist 7%[15.4 µM].
O=C1CC(=Nc2ccccc2)NN1c1ccccc1 was read as gsp antag 50µM*, S-ASM inh -12%, TSHR antag 15 and gsp agonist -26%.
For Cc1nc(C(=O)N2CCCC(N3CCN(c4ccccc4C)CC3)C2)cs1 (stereo unspecified) the results were gsp antag 2%, S-ASM inh 1%, TSHR antag -14 and gsp agonist -11%.
Screening Cc1ccc(S(=O)(=O)/N=C2/NC(=O)/C(=C\c3cc(Br)cc(Br)c3O)S2)cc1 returned gsp antag -15%, S-ASM inh 2%, TSHR antag -100* and gsp agonist inconclusive.
Screening CC(=O)N1c2ccc(S(=O)(=O)N3CCC(C(=O)Nc4ccc(F)cc4)CC3)cc2CC1C (stereo unspecified) returned gsp antag 10µM*, S-ASM inh -1%, TSHR antag -7 and gsp agonist 8%.
Screening O=C(Nc1ccccc1-c1nc2ccccc2s1)c1ccco1 returned gsp antag 24%, S-ASM inh -4%, TSHR antag -19 and gsp agonist 25µM*.
For Cc1ccc(C(=O)Cn2nnc(-c3cccs3)n2)cc1 the results were gsp antag 50µM*, S-ASM inh -2%, TSHR antag 2 and gsp agonist inconclusive.
Cc1ccc2c(C)cc(=S)[nH]c2c1 was read as gsp antag 18%, S-ASM inh 1%, TSHR antag -8 and gsp agonist 22µM*.
For CCOC(=O)C12CC1/C(=N/O)c1ccccc1O2 (stereo unspecified) the results were TSHR antag -10.
For Cc1cc(N2C(=O)C(O)=C(C(=O)c3ccco3)C2c2ccc(O)cc2)no1 (stereo unspecified) the results were gsp antag 4%, S-ASM inh 0%, TSHR antag -3 and gsp agonist inconclusive.
For Cc1cc(C)c(C#N)c(SCC(=O)Nc2cccc(S(=O)(=O)N3CCCC3)c2)n1 the results were gsp antag 18%, S-ASM inh 99%, TSHR antag 13 and gsp agonist 28µM*.
